{
  "source": "PubChem BioAssay (EPA / NIEHS)",
  "note": "Several values for one entry are separate records, joined by “and”; a condition that tells them apart may be missing. Equal values may be shown once. More than one record can exist for a structure, and the calls need not agree. Activity calls are given as the source filed them. The calls were made as follows: active = hit-call score of the fitted dose curve at least 0.9, where 1 is the maximum; inactive = score below 0.9.",
  "data": [
    {"assay": "ATG_Oct_MLP_CIS: Attagene CIS-FACTORIAL HepG2 Assay for human Octamer-Binding Transcription Factor (Oct) (AID 2282993)", "details": "HepG2 Attagene cis-factorial Oct reporter, mRNA; actives raise or lower the signal", "experimental": "ATG_CIS is a cell-based, multiplexed-readout assay that uses HepG2, a human liver cell line, with measurements taken at 24 hours after chemical dosing in a 24-well plate.ATG_Oct_MLP_CIS is one of 52 assay component(s) measured or calculated from the ATG_CIS assay. It is designed to make measurements of mRNA induction, a form of inducible reporter, as detected with fluorescence intensity signals by Reverse transcription polymerase chain reaction (RT-PCR) and Capillary electrophoresis technology.Data from the assay component ATG_Oct_MLP_CIS was analyzed into 1 assay endpoint. This assay endpoint, ATG_Oct_MLP_CIS, was analyzed with bidirectional fitting relative to DMSO as the negative control and baseline of activity. Using a type of inducible reporter, measures of mRNA for gain or loss-of-signal activity can be used to understand the reporter gene at the transcription factor-level as they relate to the gene POU2F1. Furthermore, this assay endpoint can be referred to as a primary readout, because this assay has produced multiple assay endpoints where this one serves a reporter gene function. To generalize the intended target to other relatable targets, this assay endpoint is annotated to the dna binding intended target family, where the subfamily is POU domain protein.\nHuman liver HepG2 cells are transiently transfected with multiple reporter transcription units (MRTUs) in 6-well plates using FuGene 6 reagent (Roche; 3 ml FuGene/1 mg DNA). The MRTU constructs are regulated by a cis-regulating element (promoter). […] A major difference between the CIS and TRANS system is that in CIS activities of endogenous TFs are measured, whereas the TRANS assay evaluates changes in activities of exogenous, chimeric NR-Gal4 proteins. […] At the end of 24 hour incubation, total RNA was isolated using TriZol reagent (Invitrogen). The isolated RNA is then reverse-transcribed using oligo(dT) primer and Mo-MLV reverse transcriptase (Invitrogen) with DNAse I (Ambion) treatment for 30 min. The one-tenth of the produced cDNA was amplified by PCR using Taq DNA polymerase (Invitrogen) and two reporter sequence-specific primers. The PCR products were fluorescently labeled by primer extension with 6-arboxyfluorescein (6-FAM) 5'-labeled reporter sequence-specific primer (2 min at 95 C, 20 s at 68 C and 10 min at 72 C) and these products were digested with 5U of HpaI (New England Biolabs) for 2h at 37 C. The fragments were purified using Qiaquick PCR columns (Qiagen), analyzed on an ABI 3130xL genetic analyzer (Applied Biosystems) with peak positions identified by using a set of X-rhodamine (ROX)-labeled MapMarker1000 molecular weight standards (BioVentures). The raw capillary electrophoresis data was processed using Attagraph software (Attagene).", "values": [
      {"smiles": "c1ccc(-c2ccccc2)cc1", "outcome": "inactive"},
      {"smiles": "O=C(NC(=O)c1c(F)cccc1F)Nc1cc(Cl)c(OC(F)(F)C(F)F)c(Cl)c1", "outcome": "inactive"},
      {"smiles": "CCC(C)(c1ccc(O)cc1)c1ccc(O)cc1", "AC50": "53 µM (active) and 45.7 µM (active) and 9.52 µM (active)", "outcome": "inactive"},
      {"smiles": "ClC1=C(Cl)[C@]2(Cl)[C@@H]3[C@H]4C[C@H]([C@@H]5O[C@H]45)[C@@H]3[C@@]1(Cl)C2(Cl)Cl", "outcome": "inactive"},
      {"smiles": "N#Cc1ccc(N(CC(N)=O)CC(F)(F)F)cc1C(F)(F)F", "outcome": "inactive"},
      {"smiles": "Clc1ccc(C(c2ccccc2Cl)C(Cl)(Cl)Cl)cc1", "note": "(stereo not given)", "outcome": "inactive", "AC50": "70.5 µM (active) and 104 µM (active) and 42.3 µM (active)"},
      {"smiles": "Cc1cc2c3c(c1)C(c1ccccc1)=N[C@@H](NC(=O)c1ccncc1)C(=O)N3CC2", "AC50": "74 µM (active)"},
      {"smiles": "NS(=O)(=O)C(F)(F)C(F)(F)C(F)(F)C(F)(F)C(F)(F)C(F)(F)C(F)(F)C(F)(F)F", "outcome": "inactive", "AC50": "50 µM (active)"},
      {"smiles": "CC(C)(c1ccccc1)c1ccc(O)cc1", "AC50": "54.7 µM (active) and 33.4 µM (active)", "outcome": "inactive"},
      {"smiles": "CCOP(=S)(OCC)SCSC(C)(C)C", "outcome": "inactive"},
      {"smiles": "O=C(O)C(F)(F)C(F)(F)C(F)(F)C(F)(F)C(F)(F)C(F)(F)C(F)(F)C(F)(F)F", "outcome": "inactive", "AC50": "50 µM (active)"},
      {"smiles": "O=C(NC(=O)c1cc(F)c(F)cc1Cl)Nc1cc(F)ccc1N1CCC(C(=O)O)CC1", "outcome": "inactive"},
      {"smiles": "CC(C)(O)C(=O)Nc1ccc([N+](=O)[O-])c(C(F)(F)F)c1", "AC50": "38.9 µM (active)", "outcome": "inactive"},
      {"smiles": "O=C(O)C(F)(F)C(F)(F)C(F)(F)C(F)(F)C(F)(F)C(F)(F)C(F)(F)C(F)(F)C(F)(F)F", "outcome": "inactive", "AC50": "45.5 µM (active) and 50 µM (active)"},
      {"smiles": "CCC(=O)O[C@H]1CC[C@H]2[C@@H]3CCC4=CC(=O)CC[C@]4(C)[C@H]3CC[C@]12C", "outcome": "inactive", "AC50": "186 µM (active) and 73.4 µM (active) and 100 µM (active)"},
      {"smiles": "C[C@]12CCC(=O)C=C1CC[C@@H]1[C@@H]2CC[C@@]2(C)[C@H]1CC[C@]2(C)O", "outcome": "inactive"},
      {"smiles": "Cc1cc(-c2ccc(N)c(C)c2)ccc1N", "outcome": "inactive"},
      {"smiles": "Oc1ccc(C(c2ccc(O)cc2)(C(F)(F)F)C(F)(F)F)cc1", "AC50": "16.3 µM (active) and 16.7 µM (active) and 18.1 µM (active)", "outcome": "inactive"},
      {"smiles": "OCC(O)CO", "outcome": "inactive"},
      {"smiles": "CCCN(CCC)N=O", "outcome": "inactive"},
      {"smiles": "ClC1=C(Cl)[C@]2(Cl)[C@@H]3[C@@H](Cl)[C@H]4O[C@H]4[C@@H]3C1(Cl)C2(Cl)Cl", "AC50": "60 µM (active)"},
      {"smiles": "CCCCCCCCOC(=O)c1ccccc1C(=O)OCCCCCCCC", "outcome": "inactive"},
      {"smiles": "Clc1ccc(Cl)cc1", "outcome": "inactive"},
      {"smiles": "COS(=O)(=O)OC", "outcome": "inactive"},
      {"smiles": "Oc1ccc(Cl)cc1Cl", "outcome": "inactive"},
      {"smiles": "O=C(N[C@H]1CN2CCC1CC2)c1cc2ccoc2cn1", "outcome": "inactive"},
      {"smiles": "C=CC(N)=O", "AC50": "172 µM (active)"},
      {"smiles": "ClC(Cl)=C(c1ccc(Cl)cc1)c1ccc(Cl)cc1", "outcome": "inactive", "AC50": "145 µM (active) and 152 µM (active) and 154 µM (active)"},
      {"smiles": "Cc1ccccc1O", "outcome": "inactive"},
      {"smiles": "C[C@]12CCC(=O)C=C1CC[C@@H]1[C@@H]2CC[C@]2(C)C(=O)CC[C@@H]12", "outcome": "inactive"}
    ]}
  ]
}
